An excerpt weighted towards active compounds, which were near 3.1% of everything screened.
EPAC2 ant val – human EPAC2 antagonism, validation. EPAC2 Rap1B BODIPY-GDP exchange, fluorescence. Potency, µM (titrated, usually from 112 µM), inactives show at the highest dose activity, negative = inhibition, hits mostly inhibitors. AID 1645886. Q8WZA2. 1.7% of 16,000 active;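 further: 100% = activation by cAMP agonist control; nearly all actives have a fitted effect of over 40% in size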
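Normalized against a 6.5 mM cAMP agonist control, compounds were tested on 100 nM EPAC2 exchanging Rap1B-bound BODIPY-GDP (250 nM) for 50 uM GDP. Fluorescence drop (ex 480, em 540 nm) was tracked at room temperature over 30 min at 5-min intervals.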
EPAC1 ag val – validation of human EPAC1 agonists. O95398. EPAC1 Rap1b BODIPY-GDP exchange, fluorescence. Potency, µM, inactives show max response, positive = active, actives largely listed as activators. 1% of 16,000 active; further: nearly all actives have a fitted effect of over 70% in size
Target sequence (O95398 whole entry, looked up): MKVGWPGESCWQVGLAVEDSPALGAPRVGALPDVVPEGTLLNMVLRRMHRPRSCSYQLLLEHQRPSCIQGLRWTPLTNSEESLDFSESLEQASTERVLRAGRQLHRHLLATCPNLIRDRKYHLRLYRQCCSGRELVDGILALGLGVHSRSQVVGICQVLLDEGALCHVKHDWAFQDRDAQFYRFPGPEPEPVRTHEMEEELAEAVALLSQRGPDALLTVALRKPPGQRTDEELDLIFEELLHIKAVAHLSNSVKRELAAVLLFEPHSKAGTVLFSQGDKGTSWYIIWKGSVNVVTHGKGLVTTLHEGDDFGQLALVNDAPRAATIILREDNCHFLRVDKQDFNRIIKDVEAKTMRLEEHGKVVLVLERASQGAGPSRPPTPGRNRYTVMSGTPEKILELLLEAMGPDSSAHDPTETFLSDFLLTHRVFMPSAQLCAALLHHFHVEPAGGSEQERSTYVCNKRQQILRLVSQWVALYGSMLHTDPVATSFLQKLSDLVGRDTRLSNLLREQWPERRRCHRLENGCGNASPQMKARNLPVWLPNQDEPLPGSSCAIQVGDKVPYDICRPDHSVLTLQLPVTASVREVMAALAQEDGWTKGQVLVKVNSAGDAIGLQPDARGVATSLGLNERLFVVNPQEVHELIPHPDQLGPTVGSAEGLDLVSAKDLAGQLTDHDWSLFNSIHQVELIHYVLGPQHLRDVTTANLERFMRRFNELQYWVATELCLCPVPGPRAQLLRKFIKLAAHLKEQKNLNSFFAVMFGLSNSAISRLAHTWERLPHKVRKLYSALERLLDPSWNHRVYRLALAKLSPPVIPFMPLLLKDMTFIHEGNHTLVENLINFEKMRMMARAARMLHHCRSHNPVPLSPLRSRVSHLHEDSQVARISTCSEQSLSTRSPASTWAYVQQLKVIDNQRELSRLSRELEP
Active calls of the source: *; i = inactive; ? = inconclusive; . = no result shown; ! = not active in a repeat; [ ] = remark or other dose. The call rests on the fitted dose curve; in most records, active means well fitted curve in the direction sought with a large enough effect; inconclusive means small, poorly fitted or top-dose-only effect, or another doubt; inactive means no such curve, though single readings can be large; an effect the other way counts as inactive or inconclusive. Unless noted, on the % scale 0 is the no-effect control and ±100 the full control effect; potency means the concentration at half of the fitted maximal effect.

SMILES	EPAC2 ant val	EPAC1 ag val
O=C(c1cnsn1)N1CCOc2ccc(C(O)C(c3ccccc3)c3ccccc3)cc2C1 (stereo unspecified)	-11%	1%
CCCCCCCCCCCCCCCC[n+]1ccc(C)c2ccccc21	-48%	-84%
CCC(=O)OCC(=O)[C@@]1(OC(=O)CC)[C@H](C)C[C@H]2[C@@H]3CCC4=CC(=O)C=C[C@]4(C)[C@@]3(F)[C@@H](O)C[C@@]21C	?	25%
Fc1ccc(N2CCN(Cc3ccc4c(c3)CN(Cc3cccn3-c3cccnc3)CCO4)CC2)cc1	-20%	0%
Cc1ccc(SC[C@H](Cc2ccccc2)N2CC[C@@H](C)CCC2=O)cc1	?	-25%
CN(C)c1ncc2nc(-c3ccc(F)cc3)c(=O)n(-c3ccccc3)c2n1	-11%	100µM*
CC(=O)N[C@@H](C=O)[C@H](O)[C@H](O)[C@@H](O)CO	2%	29%
CC[C@@H]1/C=C(\C)C[C@H](C)C[C@H](OC)[C@H]2O[C@@](O)(C(=O)C(=O)N3CCCC[C@H]3C(=O)O[C@H](/C(C)=C/[C@@H]3CC[C@@H](Cl)[C@H](OC)C3)[C@H](C)[C@@H](O)CC1=O)[C@H](C)C[C@@H]2OC	11%	9%
CCN(CC)CCCC(C)Nc1c2ccc(Cl)cc2nc2ccc(OC)cc12 (stereo unspecified)	6%	112µM*!
CCN(CC)CCCC(C)Nc1cc(/C=C/c2ccccc2Cl)nc2cc(Cl)ccc12 (stereo unspecified)	-4%	19%
Clc1cccc(C(c2ccc3nc[nH]c3c2)n2ccnc2)c1 (stereo unspecified)	-14%	-12%
COc1ccc(CNc2ncncc2-c2cccnc2)c(OC)c1	-32%	8%
COc1ccc2c(c1)CCc1cnc(-n3ncc(C(=O)NCCCc4ccncc4)c3C)nc1-2	-15%	-8%
O=c1c(-c2cccs2)nc2cnc(N3CCOCC3)nc2n1CCc1ccccc1	7%	100µM*
CC[C@H]1OC(=O)[C@H](C)[C@@H](O[C@H]2C[C@@](C)(OC)[C@@H](O)[C@H](C)O2)[C@H](C)[C@@H](O[C@@H]2O[C@H](C)C[C@H](N(C)C)[C@H]2O)[C@](C)(O)C[C@@H](C)/C(=N\OCOCCOC)[C@H](C)[C@@H](O)[C@]1(C)O	17%[56.6 µM]	-27%
COC(=O)[C@H]1[C@@H]2C[C@@H]3c4[nH]c5ccccc5c4CCN3C[C@H]2CC[C@H]1O	-7%	-3%
COC(=O)C1=C(C)NC(C)=C(C(=O)OC(C)(C)CN(C)CCC(c2ccccc2)c2ccccc2)C1c1cccc([N+](=O)[O-])c1 (stereo unspecified)	-28%	?
CC[C@@]1(O)C(=O)OCc2c1cc1n(c2=O)Cc2cc3c(CN(C)C)c(O)ccc3nc2-1	87%	112µM*
Cn1cccc1C(=O)N1CCC[C@@]2(CCN(c3cccc(-c4ccccc4)c3)C2)C1	-29%	17%
COc1ccc2[nH]cc(CCNc3ccnc(-c4ccoc4)n3)c2c1	89µM*	-59%
CCCCN(CCCC)c1ccc(/C=C/c2ccnc3ccccc23)cc1	130%	112µM*
CCCC(=O)OC[C@@H](OC(=O)CCC)[C@@H](OC(=O)CCC)[C@H](Cn1c2nc(=O)[nH]c(=O)c-2nc2cc(C)c(C)cc21)OC(=O)CCC	119%	?
c1ccc2c(N3CCCCCC3)nc(CN3CCCCC3c3nccs3)nc2c1 (stereo unspecified)	20µM*	1%
C=CCCCCCCCCCCCC(O)CC(O)CO (stereo unspecified) (tested in a mixture with another compound)	40µM*	-143%
CCCN(CCC)c1ccc(/C=C/c2ccnc3ccccc23)cc1	262%	100µM*
SMILES	EPAC2 ant val	EPAC1 ag val
Nc1ncnc2c1nc(Br)n2C1CC(O)C(CO)O1 (stereo unspecified)	-6%	-3%
COc1cc(-c2cc(C)c3c(OC)ccc(OC)c3n2)cc2c1OCCN(C(=O)Cn1nc(C)cc1C)C2	-17%	1%
COc1cc(-c2c(OC)cccc2OC)cc2c1OCCN(Cc1cn[nH]c1-c1ccc(Cl)cc1)C2	-16%	17%
CCN1CCCC1CNC(=O)c1cnn(-c2nccc(-c3cccs3)n2)c1C(C)C (stereo unspecified)	?	10%
COc1ccccc1-c1oc2ccccc2c(=O)c1OC	?	5%
COc1cc2c(cc1O)CCN[C@]21CS[C@@H]2c3c(OC(C)=O)c(C)c4c(c3[C@H](COC1=O)N1[C@@H]2[C@H]2c3c(cc(C)c(OC)c3O)C[C@@H]([C@@H]1O)N2C)OCO4	16%[239 µM]	-45%
O=C(O)COc1ccc(C(=O)c2cccs2)c(Cl)c1Cl	-6%	-12%
CCC(C)C(=O)OC1CC(C)C=C2C=CC(C)C(CCC3CC(O)CC(=O)O3)C21 (stereo unspecified)	2%	-16%
O=C(NC(c1cccnc1)C(F)(F)F)c1cnn(-c2nccc(-c3cccs3)n2)c1C1CC1 (stereo unspecified)	-16%	16%
CC(C)[C@@H](C)/C=C/[C@@H](C)[C@H]1CC[C@H]2/C(=C/C=C3\C[C@@H](O)CC[C@@H]3C)CCC[C@]12C	-19%	-116%
CCCCC[C@H](O)CC(=O)CCc1ccc(O)c(OC)c1	-28%[151 µM]	-9%
O=c1c(O)c(-c2ccccc2)oc2ccc3occc3c12	7.1µM*	?
Cc1cn([C@H]2C[C@H](F)[C@@H](CO)O2)c(=O)[nH]c1=O	-9%	-6%
Cc1cc(C)c(S(=O)(=O)Nc2cccc(C(F)(F)F)c2)c(C)c1	40µM*	-11%
Nc1ncnc2c1nc(Sc1ccc(Cl)cc1)n2[C@H]1OC2COP(=O)(O)O[C@@H]2C1O (stereo partly specified)	0.5µM*	0.18µM*
Cc1onc(-c2ccccc2)c1C(=O)NCCN1Cc2ccccc2OC(c2ccsc2)C1 (stereo unspecified)	-22%	-13%
CC(C)(C)[C@H]1CCC(=O)N([C@H](CN=[N+]=[N-])Cc2ccccc2)CC1	56µM*	-84%
C#C[C@]1(O)CC[C@H]2[C@@H]3CCc4cc(O)ccc4[C@H]3CC[C@@]21C	-20%	-37%
COC(=O)[C@H]1[C@H]2C[C@@H]3c4[nH]c5cc(OC)ccc5c4CCN3C[C@H]2C[C@H](OC)[C@@H]1OC	20%	3%
Cc1ccc(O)c(N=Nc2ccccc2)n1	56µM*!	-14%
Nc1ccc(O)cc1	?	8%
CCOc1nc2cccc(C(=O)OC(C)OC(=O)OC3CCCCC3)c2n1Cc1ccc(-c2ccccc2-c2nn[nH]n2)cc1 (stereo unspecified)	56µM*	?
CCCCCCCCCCCCCCCC(=O)O[C@@H]1CC(C)=C(/C=C/C(C)=C/C=C/C(C)=C/C=C/C=C(C)/C=C/C=C(C)/C=C/C2=C(C)C[C@@H](OC(=O)CCCCCCCCCCCCCCC)CC2(C)C)C(C)(C)C1	-16%	-55%
CC1(C)[C@H]2CC[C@]1(C)[C@H](O)C2	10%	18%
COC(=O)[C@@H]1C2CC3c4[nH]c5cc(OC)ccc5c4CCN3CC2C[C@H](OC(=O)c2cc(OC)c(OC)c(OC)c2)C1OC (stereo partly specified)	-21%	100µM*
CC(=O)c1ccc(-c2ccc3c4c(ccc3c2)OC(CNC(=O)C(C)N2CCOCC2)C4)s1 (stereo unspecified)	-2%	-10%
Cc1ccc(C(=O)Nc2cccc(-c3nc(CNC(=O)[C@@H]4C[C@@H](C)NC(=S)N4)c(C)o3)c2)s1	?	-8%
CC1(C)Oc2ccc3ccc(=O)oc3c2CC1=O	13%	-33%
COc1ccccc1C1CN(CCNC(=O)c2ccc3c(c2)OCCO3)Cc2ccccc2O1 (stereo unspecified)	-15%	8%

Bioassay records deposited in PubChem by National Center for Advancing Translational Sciences (NCATS).
